A short description of this test: qHTS Assay for Lipid Storage Modulators (AID 1519). On activity change, negative = inhibition: on the % scale 0 is the no-effect control and ±100 the full control effect. As to conditions: Drosophila S3 cells, BODIPY lipid droplet/cell ratio, laser cytometry, cells loaded with oleic acid; for activity change, negative = inhibition: at 57.5 µM (top of the series). An excerpt:
NIH Molecular Libraries Probe Production Centers Network [MLPCN]
NIH Chemical Genomics Center [NCGC]
Assay Submitter (PI): Beller, Mathias; Max-Planck-Institut fur Biophysikalische Chemie
NCGC Assay Overview: Storing lipids as a reservoir for energy or the anabolism of elementary metabolites is a common feature of probably all cells and is conserved from bacteria to humans. The universal cellular lipid storage organelle is the so-called lipid storage droplet (LD). Although ubiquitous, LDs share a simple structure composed of a hydrophobic core that harbors the storage lipids, which is shielded by a droplet-specific phospholipid monolayer to which proteins are attached. The current model of LD biogenesis involves an incorporation of the lipid core into the membrane leaflets of the endoplasmic reticulum (ER) followed by a subsequent budding-like maturation of a LD, which ultimately pinches off. Once released, LD volume can increase by localized lipogenesis or fusion of existing droplets. Storage lipids are re-mobilized enzymatically by lipase activity. Lipase regulation in the adipocyte is heavily studied and involves multiple components including catecholamine signaling, the LD-associated proteins Perilipin and comparative gene identification-58 (CGI-58) and at least two lipases named hormone sensitive lipase (HSL) and adipocyte triglyceride lipase (ATGL). LD regulation outside of the adipocyte is poorly understood and only few components are known. However, there is an urgent need to learn more about ectopic fat depots as mislocalized storage of lipids, for example in the liver or muscle, is an eminent health problem associated with insulin resistance or the metabolic syndrome. We developed a laser-scanning cytometer assay to enable 1,536-well screening and combined the results of the small molecules screen with an RNAi database based on lipid storage.
NCGC Assay Protocol Summary:
We dispensed 4 uL of cells at 1.25 x 10^6 cells/mL into LoBase Aurora COC 1,536-well plates (black walled, clear bottom) with a bottle-valve solenoid-based dispenser (Aurora) to obtain 5,000 cells/well. Triacsin C (Sigma-Aldrich T-4540), an inhibitor of long-chain fatty acyl CoA synthetase that blocks synthesis of triglycerides, was used as a positive control for lipid under-storage. A total of 23 nL of compound solution of different concentrations were transferred to the assay plates using a Kalypsys pin tool equipped with a 1,536-pin array containing 10-nL slotted pins (FP1S10, 0.457-mm diameter, 50.8 mm long; V&P Scientific). One microliter of oleic acid (400 uM) was added, and the plate was lidded with stainless steel rubber gasket lined lids containing pinholes. […] Fluorescence was detected by excitation of the fluorophores with a 488-nm laser on an Acumen Explorer (TTP Lab Tech). The total intensity in channel 1 (500-530 nm) reflected lipid droplet accumulation. […] The ratio of the total intensity in PMT channel 1 over total intensity of channel 3 was also calculated. Percent activity was computed relative to an internal control (100% inhibited lipid droplet deposition due to the presence of 20 uM Triacsin C), which was added to 32 wells/plate.

The mark [1] stands for this setting: measured here: cell count channel max response.
Where [2] appears, read: measured here: lipid channel max response.

The structures appear in SMILES notation. Several values for one entry are separate records, joined by “and”; a condition that tells them apart may be missing. Equal entries are not always repeated. Records with an inconclusive call do not appear. Activity calls are given as the source filed them. The call rests on the fitted dose curve.

As to `N.N.O=C(O)C1(C(=O)O)CCC1.[Pt]`, the activity change, negative = inhibition is 7.88% (inactive) and 0.357% (inactive). In addition, the max response under setting [1] was 15.2% and -33.4%. In addition, under setting [2], the max response was 23.7% and -31.2%.
In the case of `CC(C)NCC(O)COc1cccc2ccccc12` (configuration not stated), the activity change, negative = inhibition is 10.9% (inactive). For the same molecule, the max response under setting [1] was 7.26%. Further, the max response under setting [2] came out at 23.9%.
`OC[C@H]1O[C@@H](n2cnc3c(NC4CCCCC4)ncnc32)[C@H](O)[C@@H]1O`: the activity change, negative = inhibition was 0.866% (inactive). Besides, under setting [1], the max response was -23.3%. For the same molecule, the max response under setting [2] was -24.5%.
With `CN1CCC[C@H]1c1cccnc1`, the activity change, negative = inhibition is 2.76% (inactive) and 1.23% (inactive). The max response under setting [1] was 8.37% and -8.82%. Further, the max response under setting [2] is 10.7% and -7.32%.
Take `O=C(O)[C@@H]1C[C@@H](C(=O)O)N1`: the activity change, negative = inhibition was -10.7% (inactive) and 0.262% (inactive). Besides, the max response under setting [1] is -15.8% and -6.72%. Also, under setting [2], the max response was -25% and -8.29%.
Regarding `Nc1ccc(C(=O)O)c(O)c1`, the activity change, negative = inhibition was -7.1% (inactive). Further, the max response under setting [1] turned out to be 19.5%. Moreover, the max response under setting [2] was found to be 14%.
For the molecule `C=C/C(C)=C/[C@@]1(C)SC(=O)C(C)=C1O`, the activity change, negative = inhibition is 0.111% (inactive). For the same molecule, under setting [1], the max response worked out at 30.8%. Moreover, the max response under setting [2] was 34%.
Consider `CCCCCCOc1ccccc1C(N)=O`, for which the activity change, negative = inhibition is 12.4% (inactive). In addition, the max response under setting [1] stood at 7.6%. Also, the max response under setting [2] is 24%.
As to `O=C(O)c1cc(=O)c2c(Cl)cc(Cl)cc2[nH]1`, the activity change, negative = inhibition is 4.31% (inactive) and -0.435% (inactive). The max response under setting [1] is 15.8% and 12.6%. Moreover, under setting [2], the max response is 22.3% and 11.7%.
As to `Fc1cccc(/C=N/N=C/c2cccc(F)c2)c1`, the activity change, negative = inhibition was 2.18% (inactive). Also, under setting [1], the max response is -17.3%. The max response under setting [2] was -14.5%.
In the case of `NCCSSCCN`, the activity change, negative = inhibition was 3.98% (inactive). Further, under setting [1], the max response worked out at 9.22%. Besides, under setting [2], the max response worked out at 16.2%.
Take `CC1(C)CCC=[N+]1[O-]`: the activity change, negative = inhibition was 0.483% (inactive). Besides, under setting [1], the max response was -28.1%. Moreover, under setting [2], the max response is -25.6%.
`CCCCCCCCCCCCCCCCCC(=O)NCC(COP(=O)([O-])OCC[N+](C)(C)C)OCC` (configuration not stated): the activity change, negative = inhibition was -1.69% (inactive). Further, the max response under setting [1] amounted to 15.1%. Also, the max response under setting [2] was determined as 12.1%.
On to `O=c1[nH]c2cc(Cl)c(Cl)cc2[nH]c1=O`, for which the activity change, negative = inhibition was -0.911% (inactive). For the same molecule, under setting [1], the max response is -49.2%. Under setting [2], the max response was -51.3%.
